Source: PubChem BioAssay (NCI)
The panel holds about 83,000 compounds, 20% with a hit somewhere; the sample as a whole holds those more often.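 Testing used 96-well plates and a 48-hour single-concentration exposure. Example: -40 means 40% of the starting cells died.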 The source made the active and inactive calls. How the source made its calls: active means growth percent below 10; inactive means the rest.

How the values were obtained:
Experiment in all cases: NCI-60 one-dose screen, 48 h (100 = growth as untreated, 0 = no growth, -100 = all killed)
[1] = system: HCT-15 colon; details: 10 µM unless noted
[2] = system: HT29 colon; details: 10 µM unless noted
[3] = system: SNB-75 CNS; details: 10 µM unless noted
[4] = system: U251 CNS; details: 10 µM unless noted
[5] = system: PC-3 prostate; details: 10 µM unless noted
[6] = system: SK-MEL-5 melanoma; details: 10 µM unless noted
[7] = system: UACC-62 melanoma; details: 10 µM unless noted
[8] = system: LOX IMVI melanoma; details: 10 µM unless noted
[9] = system: SK-MEL-28 melanoma; details: 10 µM unless noted
[10] = system: SK-MEL-2 melanoma; details: 10 µM unless noted
[11] = system: SN12C renal; details: 10 µM unless noted
[12] = system: UO-31 renal; details: 10 µM unless noted
[13] = system: ACHN renal; details: 10 µM unless noted
[14] = system: CAKI-1 renal; details: 10 µM unless noted
[15] = system: A498 renal; details: 10 µM unless noted
[16] = system: MOLT-4 leukemia; details: 10 µM unless noted
[17] = system: EKVX NSCLC; details: 10 µM
[18] = system: TK-10 renal; details: 10 µM unless noted
[19] = system: CCRF-CEM leukemia; details: 10 µM

Measured: growth

O=C(NC(=S)NNC(=S)NNc1ccccc1)c1ccccc1
inactive: [1] 54% | [2] 81.2% | [4] 48% | [5] 32.6% | [6] 25.4% | [7] 25.2% | [8] 48.3% | [9] 59.3% | [10] 24.2% | [11] 25.7% | [12] 54% | [13] 70.7% | [14] 55.9% | [15] 78.9% | [16] 39.3%
active: [3] 4.67%

Cc1ccc(C(=O)C(Br)C(Br)c2ccccc2)cc1 (stereo not given)
inactive: [1] 80.3% | [2] 101% | [3] 82.9% | [4] 82.7% | [5] 108% | [6] 94.3% | [7] 94.7% | [8] 66.6% | [9] 101% | [10] 113% | [11] 86.4% | [12] 66.9% | [13] 44.3% | [14] 55.1% | [16] 46%

COC(=O)C1CC(=O)N(C(=O)Nc2ccc(Cl)cc2Cl)C1 (stereo not given)
inactive: [1] 99% | [2] 101% | [3] 98.7% | [4] 97.3% | [5] 95.2% | [6] 108% | [7] 97.2% | [8] 96.8% | [9] 112% | [10] 108% | [17] 96.5% | [11] 101% | [12] 84.1% | [18] 112% | [13] 99.9% | [14] 95.6% | [15] 115% | [19] 103% | [16] 95%

Cn1c2c(cc(S(=O)(=O)c3ccccc3)c1=O)CCc1c-2cnn1-c1ccc(Cl)cc1
active: [3] -54.3% | [6] 6.71% | [8] 6.82% | [9] -36.7% | [10] -9.09% | [17] 5.95% | [12] -14.2% | [13] 6.4% | [15] -14.5%
inactive: [1] 39.5% | [2] 16.8% | [4] 20.7% | [5] 28.8% | [7] 35.4% | [18] 34.6% | [19] 98.2% | [16] 57.5%

CC(C)C(=O)c1ccc(Cl)s1
inactive: [1] 97.5% | [2] 120% | [3] 80.9% | [4] 99.2% | [5] 103% | [6] 92.8% | [7] 100% | [9] 111% | [10] 96.5% | [11] 99.3% | [12] 79.1% | [13] 104% | [14] 107% | [15] 79.6% | [16] 97.4%

O=c1[nH]c(=S)[nH]c(O)c1/C=C1\C=Nc2ccccc21
inactive: [1] 56.2% | [2] 58.6% | [3] 71.8% | [4] 24% | [5] 61.7% | [6] 75.8% | [9] 96.8% | [10] 128% | [17] 75.1% | [12] 31.1% | [18] 86.9% | [13] 82.5% | [14] 27.3% | [16] 42.4%
active: [19] 4.02%

O=C(CN1C(=O)NC(c2ccccc2)(c2ccccc2)C1=O)c1ccc(N2CCCC2)cc1
inactive: [1] 64.7% | [2] 65.3% | [3] 77.8% | [4] 76.6% | [5] 71.8% | [6] 70.8% | [7] 89.5% | [9] 73.9% | [10] 91.1% | [17] 82.4% | [11] 103% | [12] 66.6% | [18] 98.4% | [13] 89.9% | [14] 70.5% | [15] 61.9% | [19] 98.9% | [16] 70.5%

Clc1ccc(N/N=C(\c2ccccc2)c2ccccn2)nc1
inactive: [1] 17.9% | [2] 19.3% | [3] 25.2% | [5] 28.6% | [9] 25.4% | [10] 36.4% | [17] 15.2% | [11] 15.7% | [18] 52.1%
active: [4] 9.27% | [6] -36% | [7] -18.3% | [8] -1.02% | [12] 2.2% | [13] 8.31% | [14] 6.96% | [15] -14.2% | [19] 1.1% | [16] 2.34%

Br/C(=N\Nc1nn[nH]n1)c1ccccc1
inactive: [1] 96.6% | [2] 110% | [3] 80.8% | [4] 99.6% | [5] 96.1% | [6] 102% | [7] 101% | [9] 109% | [10] 90.9% | [11] 98.7% | [12] 78.6% | [13] 92.7% | [14] 92.5% | [15] 114% | [16] 105%

CCOc1ccc(Br)cc1/C=C(\C#N)c1ccc([N+](=O)[O-])cc1
inactive: [1] 84.7% | [2] 87.1% | [3] 22.1% | [4] 67.3% | [5] 71.2% | [6] 81.8% | [7] 91.7% | [8] 87.8% | [9] 58.6% | [10] 88.6% | [11] 85.3% | [12] 81.5% | [13] 68% | [14] 77.7% | [15] 80.2% | [16] 82.7%

O=C(/C=C\c1ccccc1Cl)c1ccccc1
active: [19] -16.3%
inactive: [1] 89.9% | [2] 92.3% | [3] 86.7% | [4] 79.3% | [5] 93.8% | [6] 92.2% | [7] 89.7% | [9] 110% | [10] 128% | [17] 96.4% | [11] 102% | [12] 71.5% | [18] 111% | [13] 92.5% | [14] 90.8% | [16] 91.8%

C[n+]1c2ccccc2c(Nc2ccc(NS(=O)(=O)CCCCN=C(N)N)cc2)c2ccc(N)cc21
inactive: [1] 79.2% | [2] 34% | [3] 37.7% | [4] 30% | [5] 48.3% | [6] 34.2% | [7] 50% | [9] 72.7% | [10] 86.2% | [11] 17.8% | [12] 50.2% | [13] 24.1% | [14] 43.2% | [15] 50.8%
active: [16] -13%

CCCCN(CCC)CCCCCCCCCCN1CCCc2ccccc21
inactive: [1] 78.8% | [2] 21.8% | [3] 89% | [4] 87.7% | [5] 45.8% | [6] 98.8% | [8] 67.8% | [9] 118% | [10] 92.3% | [17] 64.3% | [12] 54.3% | [18] 82.7% | [13] 82.7% | [14] 63.2% | [19] 26.8% | [16] 50.5%

CC1(C)NC(=S)NC1=O
inactive: [1] 102% | [2] 105% | [3] 89.9% | [4] 98.4% | [5] 95.5% | [6] 101% | [7] 108% | [8] 97.5% | [9] 110% | [10] 129% | [11] 105% | [12] 90.6% | [18] 112% | [13] 109% | [14] 97.8% | [19] 88.2% | [16] 90.8%

O=C(O)COc1ccc([N+](=O)[O-])cc1Cl
inactive: [1] 94.1% | [2] 113% | [3] 94.3% | [4] 96.5% | [5] 97.6% | [6] 106% | [7] 111% | [8] 100% | [9] 104% | [10] 107% | [11] 88.7% | [12] 105% | [18] 103% | [13] 102% | [15] 115% | [19] 88.8% | [16] 99.2%

CCOC(=O)C(C)C(C)(O)c1ccccc1 (stereo not given)
inactive: [1] 108% | [2] 106% | [3] 87.5% | [4] 107% | [5] 99.9% | [6] 102% | [7] 97.4% | [8] 93.8% | [9] 101% | [10] 97.7% | [11] 98.2% | [12] 78.5% | [13] 111% | [14] 109% | [15] 91.5% | [16] 95.4%

CCCCCCC(C)N(CC(C)(C)O)C(=O)c1ccc([N+](=O)[O-])cc1 (stereo not given)
inactive: [1] 104% | [2] 91.6% | [3] 97.3% | [4] 97.4% | [5] 87.2% | [6] 95% | [7] 91.4% | [8] 104% | [9] 111% | [10] 89.7% | [11] 104% | [12] 58.6% | [18] 92.6% | [13] 107% | [14] 108% | [15] 101% | [19] 74.8% | [16] 90.4%

O=C(O)c1occ(Cl)c1Cl
inactive: [1] 105% | [2] 122% | [3] 99.2% | [4] 104% | [5] 109% | [6] 113% | [7] 112% | [8] 99.7% | [9] 116% | [10] 120% | [17] 100% | [11] 109% | [12] 97% | [18] 111% | [13] 109% | [14] 104% | [15] 90.4% | [19] 105% | [16] 111%

COc1cc(OC)c(/C=C/c2ccc3ccccc3[n+]2C)c(OC)c1
active: [2] 3.11% | [6] -74% | [7] 0.263% | [9] 9.89% | [10] -4.21% | [15] 7.12% | [16] -50.3%
inactive: [1] 77.5% | [3] 11.2% | [4] 13.3% | [5] 10.7% | [11] 12.3% | [12] 65.9% | [13] 25.6% | [14] 68.4%
